Screen size: about 5,500 compounds; about 2,000 (36%) were called active. Roughly 18% stayed inconclusive and do not appear here. No stated cut-off is given here; in the data, active means normalized growth mostly below about 0.91 (no sharp cut-off); inconclusive means no clear call, values can overlap the other calls; inactive means mostly above about 0.92. The list shows a part of the results.
Test: chemical genetic growth profiling, strain panel (AID 1159580);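 further: tested at 20 µM; growth read once vehicle control cultures reached saturation at 30 °C; 1 = growth at the plate median or of vehicle wells; lower values mean less growth of the strain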
Details: growth OD

Measured: normalized growth

CC1(C)C(C(Cl)Cl)C2(Cl)C(Cl)C(Cl)C1(Cl)C2(Cl)Cl (centres undefined)
active: S. cerevisiae deletion strains, locus YLR262C, strain YPT6 (second series), active compounds read low 0.817 | S. cerevisiae deletion strains, locus YNL071W, strain lat1, active compounds read low 0.834 | S. cerevisiae deletion strains, locus YNL307C, strain MCK1, active compounds read low 0.778
inactive: S. cerevisiae deletion strains, locus YJR043C, strain POL32, active compounds read low 0.978 | S. cerevisiae deletion strains, locus YJR075W, strain HOC1, active compounds read low 0.985 | S. cerevisiae deletion strains, locus YKL009W, strain mrt4, active compounds read low 0.965 | S. cerevisiae deletion strains, locus YKL068W, active compounds read low 0.983 | S. cerevisiae deletion strains, locus YKL085W, strain MDH1 (second series), active compounds read low 0.973 | S. cerevisiae deletion strains, locus YKL085W, strain MDH1, active compounds read low 0.973 | S. cerevisiae deletion strains, locus YKL160W, strain elf1, active compounds read low 0.969 | S. cerevisiae deletion strains, locus YKL190W, strain CNB1, active compounds read low 0.997 | S. cerevisiae deletion strains, locus YKR001C, strain vps1, active compounds read low 0.964 | S. cerevisiae deletion strains, locus YKR026C, strain gcn3, active compounds read low 0.989 | S. cerevisiae deletion strains, locus YKR091W, strain srl3, active compounds read low 0.985 | S. cerevisiae deletion strains, locus YLL001W, strain dnm1, active compounds read low 0.994 | S. cerevisiae deletion strains, locus YLL026W, active compounds read low 0.981 | S. cerevisiae deletion strains, locus YLL041C, strain sdh2, active compounds read low 0.989 | S. cerevisiae deletion strains, locus YLR027C, strain aat2, active compounds read low 0.97 | S. cerevisiae deletion strains, locus YLR039C, strain RIC1, active compounds read low 0.883 | S. cerevisiae deletion strains, locus YLR058C, strain SHM2, active compounds read low 0.983 | S. cerevisiae deletion strains, locus YLR102C, strain apc9, active compounds read low 0.979 | S. cerevisiae deletion strains, locus YLR221C, strain rsa3, active compounds read low 0.961 | S. cerevisiae deletion strains, locus YLR258W, strain gsy2, active compounds read low 0.975 | S. cerevisiae deletion strains, locus YLR262C, strain YPT6, active compounds read low 0.884 | S. cerevisiae deletion strains, locus YLR268W, strain sec22, active compounds read low 0.97 | S. cerevisiae deletion strains, locus YLR320W, strain mms22, active compounds read low 0.878 | S. cerevisiae deletion strains, locus YLR330W, strain CHS5, active compounds read low 0.991 | S. cerevisiae deletion strains, locus YLR342W, strain FKS1 (second series), active compounds read low 0.913 | S. cerevisiae deletion strains, locus YLR342W, strain FKS1, active compounds read low 0.964 | S. cerevisiae deletion strains, locus YLR357W, strain rsc2, active compounds read low 0.993 | S. cerevisiae deletion strains, locus YLR370C, strain arc18, active compounds read low 0.991 | S. cerevisiae deletion strains, locus YLR371W, strain rom2, active compounds read low 0.968 | S. cerevisiae deletion strains, locus YLR384C, strain iki3, active compounds read low 0.974 | S. cerevisiae deletion strains, locus YLR418C, strain cdc73, active compounds read low 0.879 | S. cerevisiae deletion strains, locus YML016C, strain PPZ1, active compounds read low 0.986 | S. cerevisiae deletion strains, locus YML032C, strain rad52, active compounds read low 0.956 | S. cerevisiae deletion strains, locus YML120C, strain ndi1, active compounds read low 0.983 | S. cerevisiae deletion strains, locus YML124C, strain tub3, active compounds read low 0.976 | S. cerevisiae deletion strains, locus YMR058W, strain fet3, active compounds read low 0.991 | S. cerevisiae deletion strains, locus YMR078C, strain ctf18, active compounds read low 0.953 | S. cerevisiae deletion strains, locus YMR125W, strain sto1, active compounds read low 0.995 | S. cerevisiae deletion strains, locus YMR129W, active compounds read low 0.972 | S. cerevisiae deletion strains, locus YMR205C, strain PFK2, active compounds read low 0.883 | S. cerevisiae deletion strains, locus YMR223W, strain ubp8, active compounds read low 0.963 | S. cerevisiae deletion strains, locus YMR231W, strain pep5, active compounds read low 0.977 | S. cerevisiae deletion strains, locus YMR263W, strain SAP30, active compounds read low 0.988 | S. cerevisiae deletion strains, locus YMR307W, strain GAS1, active compounds read low 0.967 | S. cerevisiae deletion strains, locus YNL067W, strain RPL9B, active compounds read low 0.993 | S. cerevisiae deletion strains, locus YNL128W, strain TEP1, active compounds read low 0.992 | S. cerevisiae deletion strains, locus YNL153C, strain GIM3, active compounds read low 0.988 | S. cerevisiae deletion strains, locus YNL209W, strain ssb2, active compounds read low 0.979 | S. cerevisiae deletion strains, locus YNL233W, strain BNI4, active compounds read low 0.999 | S. cerevisiae deletion strains, locus YNL248C, strain rpa49, active compounds read low 0.99 | S. cerevisiae deletion strains, locus YNL250W, strain rad50, active compounds read low 0.95 | S. cerevisiae deletion strains, locus YNL271C, strain bni1, active compounds read low 0.975 | S. cerevisiae deletion strains, locus YNL298W, strain CLA4, active compounds read low 0.958 | S. cerevisiae deletion strains, locus YNL322C, strain KRE1 (second series), active compounds read low 0.979 | S. cerevisiae deletion strains, locus YNL322C, strain KRE1, active compounds read low 0.987 | S. cerevisiae deletion strains, locus YNR049C, strain mso1, active compounds read low 0.985 | S. cerevisiae deletion strains, locus YNR052C, strain pop2, active compounds read low 0.963 | S. cerevisiae deletion strains, locus YOL006C, strain TOP1, active compounds read low 0.926 | S. cerevisiae deletion strains, locus YOL012C, strain htz1 1.18 | S. cerevisiae deletion strains, locus YOL147C, strain pex11, active compounds read low 0.973 | S. cerevisiae deletion strains, locus YOR001W, strain rrp6, active compounds read low 0.995 | S. cerevisiae deletion strains, locus YOR061W, strain CKA2, active compounds read low 0.992 | S. cerevisiae deletion strains, locus YOR069W, strain VPS5, active compounds read low 0.985 | S. cerevisiae deletion strains, locus YOR070C, strain gyp1, active compounds read low 0.991 | S. cerevisiae deletion strains, locus YOR080W, strain dia2, active compounds read low 0.974 | S. cerevisiae deletion strains, locus YOR083W, strain WHI5, active compounds read low 0.982 | S. cerevisiae deletion strains, locus YOR106W, strain vam3, active compounds read low 0.95 | S. cerevisiae deletion strains, locus YOR136W, strain idh2, active compounds read low 0.978 | S. cerevisiae deletion strains, locus YOR144C, strain elg1, active compounds read low 0.967 | S. cerevisiae deletion strains, locus YOR184W, strain ser1, active compounds read low 0.879 | S. cerevisiae deletion strains, locus YOR265W, strain rbl2, active compounds read low 0.98 | S. cerevisiae deletion strains, locus YOR270C, strain vph1, active compounds read low 0.922 | S. cerevisiae deletion strains, locus YOR290C, strain snf2, active compounds read low 0.977 | S. cerevisiae deletion strains, locus YOR316C, strain cot1, active compounds read low 0.973 | S. cerevisiae deletion strains, locus YPL051W, strain arl3, active compounds read low 0.937 | S. cerevisiae deletion strains, locus YPL055C, strain LGE1, active compounds read low 0.981 | S. cerevisiae deletion strains, locus YPL078C, strain atp4, active compounds read low 0.988 | S. cerevisiae deletion strains, locus YPL106C, strain sse1, active compounds read low 0.984 | S. cerevisiae deletion strains, locus YPL240C, strain hsp82, active compounds read low 0.982 | S. cerevisiae deletion strains, locus YPL241C, strain CIN2, active compounds read low 0.988 | S. cerevisiae deletion strains, locus YPR119W, strain clb2, active compounds read low 0.973 | S. cerevisiae deletion strains, locus YPR141C, strain kar3, active compounds read low 0.963 | S. cerevisiae deletion strains, locus YPR163C, strain tif3, active compounds read low 0.946 | S. cerevisiae deletion strains, locus YPR167C, strain met16, active compounds read low 0.978 | S. cerevisiae deletion strains, strain wtn01, active compounds read low 0.966 | S. cerevisiae strains, strain wild type, active compounds read low 0.986

Reference: PubChem BioAssay AID1159580 (chemical genetic matrix, 2015)
